Drawing on PubChem BioAssay AID743468 (Broad Institute, 2014), this text covers outcome for one compound.

The other results are listed elsewhere or left out. Activity calls are given as the source filed them.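 The calls were made as follows: active = fitted curve reaching a 40% PDK4 expression rise at or below the top valid tested dose; inconclusive = no clear call, values can overlap the other calls; inactive = the rest, including shifts the wrong way.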

The assay can be described thus: change in PGC-1a target gene PDK4 expression, dose response, C2C12 myotubes, RT-qPCR, cherry-pick (AID 743468). Particulars: PGC-1a adenovirus, PDK4 mRNA qPCR; series mostly up to 19.5 µM.

Regarding `N#Cc1ccc(-c2ccc(C3[C@@H]4CN(S(=O)(=O)c5ccc(F)cc5)C[C@H]3N4)cc2)cc1` (stereo partly specified), the compound was called inactive.
